ATXN2 expr inh: reduces ATXN2 reporter expression in HEK-293 cells; HEK-293 ATXN2-luciferase reporter, luminescence, 24 h; Potency, µM (top dose mostly 57 µM), usual class: inhibitors; 360,000 compounds, 0.72% hits; AID 1745845; note: nearly all actives have a fitted effect of over 55% in size
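ATXN2-luciferase reporter cells (luciferase flanked by upstream and downstream ATXN2 gene portions) were treated 24 h at 37 °C with compounds at up to 57 uM. SteadyGlo luminescence gave expression; GF-AFC fluorescence gave viability.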
HepG2 tox: counter-screen for TGF-b inhibitors: cytotoxicity in HepG2 cells | HepG2 CAGA-GFP viability, ATP luminescence, 18 h | Potency, µM (top dose mostly 46.1 µM), hits mostly cytotoxic | 410,000 compounds, 0.76% hits | AID 588856
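CellTiter-Glo luminescence gave cytotoxicity after 18 hours at 37 degrees C. The cells were HepG2 CAGA-GFP in 1% FBS DMEM, stimulated with 500 pg/mL TGF-beta after compound addition. %Activity was normalised to no-cell wells (complete cell-killing) and DMSO (no toxicity), and curves were fitted and classified.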
DT40 TDP1 no CPT: qHTS for Inhibitors of human tyrosyl-DNA phosphodiesterase 1 (TDP1): qHTS in cells in absence of CPT; DT40 Tdp1-/- hTDP1 cells, no CPT, ATP luminescence, 48 h; Potency, µM (top dose mostly 46.2 µM), most hits filed as inhibitors; 420,000 compounds, 15% hits; note: nearly all actives have a fitted effect of over 55% in size
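Luminescent ATP content (CellTiter-Glo) served as the growth readout. Knockout chicken DT40 cells expressing human TDP1 were exposed to compounds without camptothecin for a minimum 48 hr at 37 °C.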
TGFb SMAD3 inh: blocks TGF-b signaling. HepG2 CAGA-GFP TGF-b/SMAD3 reporter, GFP fluorescence, 18 h; TGF-beta stimulated, 500 pg/mL final. Potency, µM (series often up to 46.1 µM), actives largely listed as inhibitors. 410,000 compounds, 1.2% hits; note: nearly all actives have a fitted effect of over 65% in size
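Smad-responsive CAGA-GFP expression was quantified in HEPG2 cells exposed to compounds and 500 pg/mL final TGF-beta for 18 h at 37 degrees C; unstimulated wells defined full inhibition.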
ATXN viability: viability counter-screen for ATXN expression inhibitors. S2 cells (HEK-293 line with an ATXN2-luciferase reporter) viability, CellTiter-Fluor protease fluorescence, 24 h. Potency, µM (top dose mostly 56.7 µM), usual class: cytotoxic. 400,000 compounds, 0.49% hits; note: nearly all actives have a fitted effect of over 40% in size
DT40 TDP1 CPT: DT40-hTDP1 cell growth loss with CPT. chicken DT40 Tdp1-/-;hTDP1 cells + 20 nM CPT, ATP luminescence, 48 h. Potency, µM (doses to about 46.2 µM), hits mostly inhibitors. 420,000 compounds, 12% hits; note: nearly all actives have a fitted effect of over 55% in size
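Chicken DT40 Tdp1-/- cells stably complemented with human TDP1 were seeded at 400 cells/well in medium containing 20 nM camptothecin, exposed to pin-transferred compounds, and grown at 37 °C for at least 48 hr. Viability was read as ATP luminescence.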
A number is an active result. This is a sample that favours compounds with a hit; in the whole collection about 17% have one here. Calls come from the whole dose curve; as a rule, active = well fitted curve in the direction sought with a large enough effect; inconclusive = small, poorly fitted or top-dose-only effect, or another doubt; inactive = no such curve, though single readings can be large; an effect the other way counts as inactive or inconclusive.

For CCOC(=O)N/N=C/c1cn(CCCOc2ccc(C)cc2)c2ccccc12 the results were ATXN2 expr inh inactive, HepG2 tox inactive, DT40 TDP1 no CPT 21µM, TGFb SMAD3 inh inactive and DT40 TDP1 CPT inconclusive.
Screening COc1ccc2c(c1)c1c(c(=O)n(CCc3ccccc3)c(=O)n1Cc1cccc(F)c1)n2C returned ATXN2 expr inh inactive, HepG2 tox inactive, DT40 TDP1 no CPT inactive, TGFb SMAD3 inh inactive, ATXN viability inactive and DT40 TDP1 CPT inactive.
O=C1C(NS(=O)(=O)c2cccs2)=C(N2CCN(c3cccc(Cl)c3)CC2)C(=O)c2ccccc21 was read as ATXN2 expr inh inactive, HepG2 tox inactive, DT40 TDP1 no CPT 23.1µM, TGFb SMAD3 inh inconclusive, ATXN viability inactive and DT40 TDP1 CPT 20.6µM.
COc1ccc([C@H]2C[C@H](n3cc(-c4ccc(F)cc4)nn3)[C@@H](O)CN2C(=O)C2CCCCC2)cc1 was read as ATXN2 expr inh inactive, HepG2 tox inactive, DT40 TDP1 no CPT 18µM, TGFb SMAD3 inh inactive, ATXN viability inconclusive and DT40 TDP1 CPT inconclusive.
CC(=O)N1CCc2cc(CNS(=O)(=O)c3ccc(F)cc3)ccc21 was read as HepG2 tox inactive, DT40 TDP1 no CPT inactive, TGFb SMAD3 inh inactive and DT40 TDP1 CPT inactive.
`CCC(C)c1ccc(S(=O)(=O)N2CCN(c3ccccn3)CC2)cc1` (centres undefined) gave ATXN2 expr inh inactive, HepG2 tox inactive, DT40 TDP1 no CPT inactive, TGFb SMAD3 inh inconclusive, ATXN viability inactive and DT40 TDP1 CPT inactive.
Screening CN(C)c1ccc(NC(=S)NC23CC4CC(CC(C4)C2)C3)cc1 returned ATXN2 expr inh inactive, HepG2 tox inactive, DT40 TDP1 no CPT inconclusive, TGFb SMAD3 inh inactive, ATXN viability inactive and DT40 TDP1 CPT 29µM.
Screening CN(C)c1ccc(C=C2C(=O)c3ccccc3C2=O)cc1 returned HepG2 tox inactive, DT40 TDP1 no CPT inactive, TGFb SMAD3 inh inactive and DT40 TDP1 CPT inactive.
Cc1nc2ccc(C(=O)OC(C)C(=O)c3c(C)[nH]c4ccccc34)cc2nc1C (centres undefined) was read as HepG2 tox inactive, DT40 TDP1 no CPT 13µM, TGFb SMAD3 inh inactive and DT40 TDP1 CPT inconclusive.
`Cc1c(C(=O)OCC(=O)Nc2cccc(S(N)(=O)=O)c2)oc2c1ccc1ccccc12` gave HepG2 tox inactive, DT40 TDP1 no CPT inconclusive, TGFb SMAD3 inh inconclusive, ATXN viability inactive and DT40 TDP1 CPT inconclusive.
Screening O=C(NCCCc1nc2ccccc2n1Cc1cccc(Cl)c1)C1CCCCC1 returned HepG2 tox inactive, DT40 TDP1 no CPT inconclusive, TGFb SMAD3 inh inconclusive and DT40 TDP1 CPT inactive.
For CNc1ncnc2c1ncn2[C@H]1CN(Cc2cccs2)C[C@@H](CO)O1 the results were ATXN2 expr inh inactive, HepG2 tox inactive, DT40 TDP1 no CPT inactive, TGFb SMAD3 inh inactive, ATXN viability inactive and DT40 TDP1 CPT inactive.
For COCCNC(=O)CSc1nnc2[nH]c(=O)cc(C)n12 the results were HepG2 tox inactive, DT40 TDP1 no CPT inactive, TGFb SMAD3 inh inactive and DT40 TDP1 CPT inactive.
Screening C=CCN1CCN(C(=O)c2cc3c(s2)CCC(CC)C3)CC1 (centres undefined) returned ATXN2 expr inh inactive, HepG2 tox inactive, DT40 TDP1 no CPT 16µM, TGFb SMAD3 inh inactive, ATXN viability inactive and DT40 TDP1 CPT inconclusive.

Screening results: PubChem, National Center for Advancing Translational Sciences (NCATS)
